TAG inh – reduces triacylglycerol accumulation in H9c2 cells | Nile Red lipid (TAG) fluorescence; cells loaded with 200 µM oleic acid | inhibition, % at 12.5 µM | actives 0.66% (n = 230,000) | AID 651582;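 active means pattern-corrected inhibition of lipid staining of at least 50% with the nuclear-stain viability signal not falling by more than 50%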;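 further: 0% = DMSO wells and 100% = triacsin C control wells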
Calpain2 inh – inhibitors of pig calpain II | purified calpain II, fluorogenic peptide substrate, 30 min | inhibition, % at 16 µM | actives 0.37% (n = 220,000);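 active means inhibition above about 50%, limit read from the data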
aDG glyco act – alpha-DG glycosylation activation; Pro5-aDG cells, alpha-DG glycosylation AlphaScreen (IIH6); 0% Pro5, 100% B10-LARGE cell signal; activation, % at 10 µM; actives 0.22% (n = 360,000);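 active means activation of at least 8% versus controls, or a plate z-score of at least 8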;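 further: Pro5 are CHO cells carrying HIG-tagged alpha-DG that lacks glycosylation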
Cardio protect – protects H9c2 cardiomyocytes from peroxide injury | H2O2 injury protection, ATPLite, 2 h | protection from H2O2 cell death, % at 20 µM | actives 0.63% (n = 360,000) | AID 588492;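 active means compounds giving at least 50% protection of heart cells from peroxide-induced death in the single-dose screen, raw or plate-pattern-corrected value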;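 further: 0% = DMSO wells with peroxide and 100% = DMSO wells without peroxide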
MIN6 prolif-1 – MIN6 beta-cell proliferation induction | actives 0.29% (n = 330,000) | proliferation, % at 10 µM | MIN6 cells proliferation, ATPlite luminescence, 48 h; cells starved in 0.2% serum; 100% = growth in 10% serum | AID 2380;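 active means compounds whose signal lies at least 3.5 SD above the mean of all wells on their plate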;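 further: 0% = DMSO-treated cells in low-serum medium and 100% = 10% serum control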
FAS-TE inh – FAS thioesterase (human) inhibition. recombinant FAS-TE, OMFH fluorogenic substrate, fluorescence endpoint. actives 0.67% (n = 360,000). inhibition, % at 15 µM. AID 602261. P49327;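 active means compounds whose normalised, plate-corrected inhibition of enzyme fluorescence in the single-dose primary screen is 50% or more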;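 further: 0% = DMSO with enzyme and 100% = substrate without enzyme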
MIN6 prolif-2 – MIN6 beta-cell replication induction, confirmed; shares compounds with MIN6 prolif-1; proliferation increase, % at 50 µM; MIN6 beta-cell proliferation, ATPlite luminescence, 48 h; cells kept in 0.2% serum; scaled between 0.2% and 10% serum; 920 tested, under 10 active;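 active means proliferation increase above 40% at any of the four tested concentrations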
Starred values were filed as active, the others as inactive; i = inactive; nt = not tested or not shown. Rows were chosen to be rich in hits. Some 2.3% of all compounds tested hit in one or more screens of this group.

SMILES | TAG inh | Calpain2 inh | aDG glyco act | Cardio protect | MIN6 prolif-1 | FAS-TE inh | MIN6 prolif-2
CCc1nc(SCC(=O)N2CCCc3ccccc32)c2oc3ccccc3c2n1 | 3.9 | 43.6 | -0.1 | -16.5 | 14.8* | 23.0 | -6.5
CCCC(=O)Nc1nn(CC)c2nc3ccc(C)cc3cc12 | nt | nt | 0.3 | 3.6 | 9.5* | -7.1 | 0.8
Cc1cc(/C=N/NC(=O)CC#N)c(C)n1-c1ccc([N+](=O)[O-])cc1 | -8.3 | -27.4 | -0.1 | 4.4 | -2.4 | -1.0 | nt
CCN1CCc2c(OCC(=O)Nc3ccc(C)cc3)cccc2C1=O | 3.5 | nt | 0.0 | -2.5 | 0.5 | -2.5 | nt
CCCCOc1cccc(-c2cc(C(=O)NNC(=S)NCC)c3ccccc3n2)c1 | nt | -108.3 | -0.2 | -12.3 | -5.6 | 74.0* | nt
O=C(OCC(=O)N1CCCC1)c1cccs1 | nt | -4.1 | -0.1 | 3.4 | 8.1* | -3.3 | 0.6
O=C(Nc1ccccc1)c1ccc(N2CCN(c3ccccn3)CC2)c(S(=O)(=O)N2CCOCC2)c1 | nt | -50.8 | -0.2 | 2.4 | -2.7 | 24.9 | nt
CCc1cc(=O)oc2cc(OC(C)C(=O)NCC3CCC(C(=O)O)CC3)c(Cl)cc12 (centres undefined) | nt | nt | 0.1 | -3.6 | 10.5* | -5.3 | -3.3
CSc1ccccc1NC(=O)COc1nsnc1N1CCOCC1 | nt | nt | -0.2 | -0.1 | 1.0 | -5.5 | nt
O=C1CCC(C(=O)NCc2ccccc2)N1 (centres undefined) | 8.7 | nt | 0.0 | 1.5 | -1.0 | -4.4 | nt
CC(C)C[C@@H](CN)NC(=O)c1nc[nH]c1C(=O)N[C@@H](C)C(=O)CNC[C@H](C)NC(=O)c1nc[nH]c1C(=O)N[C@@H](Cc1ccccc1)C(=O)O | 1.2 | nt | -0.3 | -0.2 | nt | -7.5 | nt
CC1CCCCN1Cc1ccc(N(C)C)cc1 (centres undefined) | nt | 13.3 | -0.1 | 6.9 | -0.8 | -11.7 | nt
CCOC(=O)c1c(C)nc2sc3c(c2c1-c1ccc(OC)cc1)NC(c1ccccc1)NC3=O (centres undefined) | nt | i | -0.2 | 26.4 | 9.2* | 0.1 | 7.7
CCCCNc1nc(=S)[nH]c2cc(OC)c(OC)cc12 | 2.9 | 1.4 | 0.4 | 1.7 | -1.1 | 2.8 | nt
Cc1ccc(N2C(=O)C(CN3CCOCC3)C2c2ccccc2)cc1 (centres undefined) | nt | 25.2 | 0.0 | -9.4 | -1.5 | -0.2 | nt
CC1CCC(n2c(=S)[nH]c3ccccc3c2=O)CC1 (centres undefined) | 19.3 | 3.2 | -0.4 | 2.7 | 11.0* | 10.2 | -3.5
O=C(CC[C@H]1O[C@@H](n2cnc3c(NC(=O)c4ccccc4)ncnc32)[C@H](O)[C@@H]1O)N[C@@H](CO)Cc1c[nH]c2ccccc12 | nt | nt | -0.2 | -1.2 | nt | -4.0 | nt
O=C(NNC(=O)c1cc(Br)ccc1O)c1csc(N2CCOCC2)n1 | -9.7 | nt | 0.3 | 66.4* | -5.8 | 7.5 | nt
CNC(=O)CC1C(=O)N(c2ccc(Cl)cc2)C(=S)N1NC(=O)c1cccc(F)c1 (centres undefined) | nt | nt | 0.1 | -0.8 | 9.8* | -1.4 | -6.4
O=C(COC(=O)CC1CC2CCC1C2)Nc1ccc(Cl)c(S(=O)(=O)N2CCOCC2)c1 (centres undefined) | -2.5 | nt | 0.4 | -13.0 | -6.4 | 29.8 | nt
COc1ccc(NC(=O)COC(=O)C2CC2)c(OC)c1 | -8.0 | nt | -0.1 | -0.5 | -3.4 | -3.1 | nt
Cc1ccc(N(C(=O)c2snc(C(N)=O)c2N)C(C(=O)NCC2CCCO2)c2ccc(C)o2)c(C)c1 (centres undefined) | nt | nt | -0.1 | 0.3 | 16.6* | -1.3 | -6.3
Cc1cccc(N(Cc2ccccc2)C(=O)CN2C(=O)NC3(CCCCC3C)C2=O)c1 (centres undefined) | 7.7 | nt | -0.1 | 1.7 | -1.9 | 7.4 | nt
O=c1cc(N2CCCCC2)c(-c2ccccc2)nn1Cc1ccc(Cl)cc1Cl | 23.5 | 53.9* | -0.3 | -6.7 | -3.5 | 21.4 | nt
O=C(COc1ccccc1)NC1C(=O)N2C(C(=O)O)=C(Cl)CSC12 (centres undefined) | nt | nt | 0.1 | 7.9 | 10.4* | -3.6 | -1.3
SMILES | TAG inh | Calpain2 inh | aDG glyco act | Cardio protect | MIN6 prolif-1 | FAS-TE inh | MIN6 prolif-2
O=C(Nc1cccc(F)c1)N1CCN(C(=O)c2ccco2)CC1 | 2.1 | nt | -0.2 | 0.3 | 0.4 | -2.8 | nt
Cc1ccc(CNc2ncnc(N)c2[N+](=O)[O-])cc1 | -17.3 | -10.9 | 0.1 | 41.3 | 7.8* | -5.6 | 8.5
C[C@@H]1CN([C@H](C)CO)S(=O)(=O)c2ccc(-c3ccc(C(=O)N(C)C)cc3)cc2O[C@H]1CN(C)C(=O)Cc1ccccn1 | 7.0 | nt | 0.1 | -0.5 | nt | -9.7 | nt
COc1cccc(C2NC(=O)CCC2[N+](=O)[O-])c1 (centres undefined) | nt | nt | 0.1 | 2.3 | -0.9 | -5.7 | nt
O=C1NC(=O)C(=O)N1 | 3.8 | nt | -0.1 | 1.0 | 2.8 | -2.8 | nt
CC(=O)NCCNc1ccc([N+](=O)[O-])cn1 | 1.8 | 17.4 | 0.0 | 3.2 | -1.0 | -11.6 | nt
Cc1ccc(S(=O)(=O)N(CC(O)CN2C(=O)NC(C)(C)C2=O)c2ccccc2)cc1 (centres undefined) | nt | 21.8 | 0.1 | 0.5 | 8.8* | -1.7 | -0.7
CC1Cc2[nH]c(=S)[nH]c(=O)c2C(C)O1 (centres undefined) | nt | nt | -0.3 | nt | nt | -12.3 | nt
COC1OC(CO)C(N(C)C(C)=O)C1O (centres undefined) | nt | nt | 0.0 | -1.9 | nt | -5.8 | nt
CC(C)CC1=NC(C(F)(F)F)(C(F)(F)F)c2c(n(CC(C)C)c(=O)[nH]c2=O)N1 | -5.2 | -44.8 | -0.1 | -4.1 | 6.6* | -10.3 | -0.2
O=C(C(=O)c1cc(Br)ccc1O)c1cc(Br)ccc1O | -0.4 | nt | 0.2 | -18.1 | nt | 4.1 | nt
CCOc1ccc(CCNC(=O)CCCn2c(=O)c3cccn3c3cccnc32)cc1OCC | nt | nt | -0.1 | 8.1 | 16.9* | 0.3 | 1.1
CN(C)S(=O)(=O)c1cc([N+](=O)[O-])ccc1N1CCCCCC1 | -15.6 | nt | -0.3 | -7.5 | 12.1* | 10.6 | -4.4
CCOc1c(Cl)cc(CNc2ccc(S(N)(=O)=O)cc2)cc1OC | nt | 32.5 | 0.3 | -6.4 | -2.3 | -8.7 | nt
COc1ccc2nc(/N=C(\N)NC(=O)N3c4ccccc4Sc4ccccc43)nc(C)c2c1 | nt | -20.8 | -0.1 | 3.8 | 0.0 | 13.6 | nt
Cc1ccc(S(=O)(=O)NC(CC(C)C)C(=O)Nc2ccncc2)cc1 (centres undefined) | -2.0 | nt | 1.0 | 1.3 | -3.2 | -4.0 | nt
CCc1nc2sc(C#N)c(N)c2c2c1CCCC2 | nt | -201.7 | 0.0 | -0.5 | 6.3* | 3.0 | 3.1
CC(Oc1cc2oc(=O)cc(-c3ccccc3)c2cc1Cl)C(=O)NCC1CCC(C(=O)O)CC1 (centres undefined) | nt | nt | -0.1 | 0.6 | 0.8 | -8.9 | nt
CCN1CN(CCc2ccccc2)CNC1=S | nt | 3.7 | 0.0 | -2.8 | 9.3* | -9.8 | -2.7
CCC(NC(C)C)C(O)c1ccc(O)c2[nH]c(=O)ccc12 (centres undefined) | -6.8 | -19.9 | 0.3 | 11.3 | 19.0* | -3.2 | -0.4
O=C(c1cccc(Cl)c1)N1CCN(c2ccc(N3CCOCC3)nn2)CC1 | -1.4 | nt | 1.2 | 2.9 | 14.3* | -6.0 | -1.0
